Reference: PubChem BioAssay (EPA / NIEHS)
The source made the active and inactive calls. The calls were made as follows: active = hit-call score of the fitted dose curve at least 0.9, where 1 is the maximum; inactive = score below 0.9.

What was measured:
[1] = read-out: Collagen I, COL1A1 (gene 1277); assay: BSK_MyoF_CollagenI: BioMAP Diversity Plus: MyoF Assay for Collagen I Biomarker Activity (AID 2284238); settings: primary human lung fibroblasts
Procedure, shortened: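 Lung fibroblasts (human primary) dosed, 24 h; Collagen I by ELISA; positive-direction fit vs DMSO control. Parallel SRB total-protein staining (0.1% SRB, 10% TCA fixation, 560 nm) flags overt cytotoxicity.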

[2] = read-out: Collagen III, COL3A1 (gene 1281); assay: BSK_MyoF_CollagenIII: BioMAP Diversity Plus: MyoF Assay for Collagen III Biomarker Activity (AID 2284239); settings: primary human lung fibroblasts
Procedure, shortened: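 ELISA read-out of collagen III from human lung fibroblasts after 24 h of chemical treatment. The DMSO control served as negative control and baseline, with values fitted in the positive direction.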

[3] = read-out: Interleukin 17F (IL17F), IL17F (gene 112744); assay: BSK_BT_xIL17F: BioMAP Diversity Plus: BT Assay for Interleukin 17F (IL17F) Biomarker Activity (AID 2284243); settings: primary human B cells with PBMC
Procedure, shortened: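 Compound was added to co-cultures of human B cells and PBMC. After 24 hours, IL-17F released into the medium was measured with LumineX xMAP technology. Responses were then fitted upward relative to DMSO.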

[4] = read-out: Actin alpha 1 (ACTA1), ACTA1 (gene 58); assay: BSK_MyoF_ACTA1: BioMAP Diversity Plus: MyoF Assay for Actin alpha 1 (ACTA1) Biomarker Activity (AID 2284244); settings: primary human lung fibroblasts
Experimental: BSK_MyoF is a cell-based, multiplexed-readout assay that uses lung fibroblasts, […], with measurements taken at 24 hours after chemical dosing in a microplate: 96-well plate.BSK_MyoF_ACTA1 is an assay component measured in the BSK_MyoF assay. It measures a-SMA antibody related to regulation of gene expression using ELISA technology.Data from the assay component BSK_MyoF_ACTA1 was analyzed at the endpoint, BSK_MyoF_ACTA1, in the positive analysis fitting direction relative to DMSO as the negative control and baseline of activity. Using a type of binding reporter, gain or loss-of-signal activity can be used to understand protein changes. […]
The levels of cell surface (or secreted, indicated by the prefix "s") biomarker endpoints were measured by ELISA. Overt cytotoxicity to cells in confluent adherent cultures (all systems other than the BT system) was assessed by measuring total protein levels using sulforhodamine B (SRB) staining in parallel cultures at the time of biomarker measurements, indicated as SRB endpoints. For proliferation assays for adherent cell types, individual cell types are cultured at sub-confluence and relative cell numbers quantified by SRB staining at time points optimized for each system (48 h: 3C and CASM3C systems; 72 h: BT and HDF3CGF systems; 96 h: SAg system). […] Plates were read after 6 h.

[5] = read-out: Interleukin 2 (IL2), IL2 (gene 3558); assay: BSK_BT_xIL2: BioMAP Diversity Plus: BT Assay for Interleukin 2 (IL2) Biomarker Activity (AID 2284245); settings: primary human B cells with PBMC
Procedure, shortened: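 Readout: supernatant IL-2 via Luminex xMAP after 24 h chemical dosing of a B cell/PBMC primary human co-culture. DMSO serves as negative control and baseline; increases in signal were fitted.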

[6] = read-out: Basic fibroblast growth factor (bFGF), FGF2 (gene 2247); assay: BSK_MyoF_bFGF: BioMAP Diversity Plus: MyoF Assay for Basic fibroblast growth factor (bFGF) Biomarker Activity (AID 2284246); settings: primary human lung fibroblasts
Procedure, shortened: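 Primary human lung fibroblast culture, 24 h compound exposure; ELISA read-out of bFGF. Positive-direction fit vs DMSO baseline. Cytotoxicity: SRB stain (0.1% SRB, 10% TCA fixation, 560 nm) in parallel wells.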

Measured: outcome

COc1cnc(OC)n2nc(NS(=O)(=O)c3c(OCC(F)F)cccc3C(F)(F)F)nc12
inactive: all assays above
